Experimental findings from PubChem BioAssay (Tox21) are described below.

Assay [1] in a line: qHTS assay to identify small molecule agonists of the TGF-beta/Smad signaling pathway (AID 1346859; active = well fitted activation curve with a large enough effect in the signal ratio in the repeat runs, not every such curve was filed as active; the % refers to the signal ratio; also: series mostly up to about 77 µM). In short, it runs like this:
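Read-out: fluorescence at 460 and 530 nm (405 nm excitation) after a 2 hr room-temperature incubation with beta-lactamase FRET substrate. SBE-bla HEK 293T cells had been treated with test compounds for 5 hr at 37 C.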
In general terms: qHTS replaces the single test concentration by a dilution series.

Assay [2] can be described thus: Human pregnane X receptor (PXR) small molecule agonists, qHTS cell viability counter screen (AID 1346977). Also: nearly all actives have a fitted effect of over 50% in size. In short, it runs like this:
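Fluorescence read-out (CellTiter-Fluor) of viability in PXR-Luc HepG2 cells, multiplexed with the luciferase agonist read. Compounds in DMSO added after 5hr plating; 24hr total exposure at 37C, 5% CO2.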

The nature of assay [3]: Caspase-3/7 induction in HepG2 cells by small molecules, qHTS assay (AID 1346978). Also: nearly all actives have a fitted effect of over 15% in size. The method, boiled down:
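Wild-type HepG2 cells (2,000/well) were settled 5 h at 37 C, 5% CO2, then exposed to compounds in DMSO for 17 h. Caspase-3/7 activity was read by luminescence 30 min after adding Caspase-Glo 3/7 reagent at room temperature.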

Assay [4] is described as follows: Caspase-3/7 induction in CHO-K1 cells by small molecules, qHTS assay (AID 1346980). Also: nearly all actives have a fitted effect of over 15% in size. The method, boiled down:
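Wild-type cells were seeded at 1,500 per well and settled 5 hr at 37 C, 5% CO2, then exposed to DMSO-dissolved compounds for 17 hr. Caspase-Glo 3/7 reagent was added, and luminescence was read after 30min at room temperature.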

A short description of assay [5]: Caspase-3/7 induction in HepG2 cells by small molecules, qHTS cell viability counter screen (AID 1346981). Also: series mostly up to about 92 µM; nearly all actives have a fitted effect of over 30% in size. The method, boiled down: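 Fluorescence read-out of live-cell protease activity (CellTiter-Fluor) after 1 hr with reagent. This was measured in the same wells as the caspase-3/7 luminescence, on HepG2 cells exposed to DMSO-dissolved compounds for 16 hr at 37 C.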

Assay [6] has as its target Nuclear receptor subfamily 1 group I member 2 (Homo sapiens) (UniProt O75469). Nature of the assay: Human pregnane X receptor (PXR) small molecule agonists, qHTS assay (AID 1346982). Also: nearly all actives have a fitted effect of over 35% in size. The method, boiled down: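 HepG2 PXR-Luc reporter line, 5% charcoal-stripped FBS; 5 hr pre-incubation, compound (DMSO) 24 hr at 37 C/5% CO2; ONE-Glo 30 min RT; luminescence read-out.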
For assay [7], the target named is Nuclear receptor subfamily 1 group I member 2 (Rattus norvegicus) (UniProt Q9R1A7). Nature of the assay: Rat pregnane X receptor (rPXR) activation by small molecules, qHTS assay (AID 1346983). Also: nearly all actives have a fitted effect of over 20% in size. Particulars: rPXR luciferase reporter cells, One-Glo luminescence, 24 h; max activation: active compounds read high. The method, boiled down: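 Cell-based rPXR luciferase reporter assay, 2,000 cells per well, rested 5hr at 37 C before compound addition in DMSO, then 24 hr at 37 C. One-Glo reagent was added and luminescence read after 30 min at room temperature.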
Chain of Nuclear receptor subfamily 1 group I member 2 (Rattus norvegicus) (Q9R1A7 whole entry, looked up): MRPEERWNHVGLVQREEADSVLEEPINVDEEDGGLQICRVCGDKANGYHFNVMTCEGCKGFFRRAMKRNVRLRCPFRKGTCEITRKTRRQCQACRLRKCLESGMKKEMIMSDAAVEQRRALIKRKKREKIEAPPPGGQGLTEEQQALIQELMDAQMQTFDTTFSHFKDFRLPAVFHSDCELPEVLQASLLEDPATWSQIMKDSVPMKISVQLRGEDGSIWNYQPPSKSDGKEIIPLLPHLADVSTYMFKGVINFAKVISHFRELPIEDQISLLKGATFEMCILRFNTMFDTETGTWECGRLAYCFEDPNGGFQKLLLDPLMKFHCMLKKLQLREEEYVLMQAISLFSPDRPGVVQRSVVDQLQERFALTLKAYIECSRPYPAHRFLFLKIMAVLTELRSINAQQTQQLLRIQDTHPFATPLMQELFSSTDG

Assay [8] has as its target Nuclear receptor subfamily 1 group I member 2 (Homo sapiens) (UniProt O75469). Nature of the assay: CYP3A4 induction through human pregnane X receptor (PXR) by small molecules, qHTS assay (AID 1346984). Also: nearly all actives have a fitted effect of over 40% in size. The method, boiled down: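 HepG2-derived DPX-2 line carrying PXR plus a CYP3A4-promoter luciferase reporter; cells plated 5 hr, compound-exposed 24 hr at 37C. CYP3A4 activity probed with 3uM (final) Luciferin-IPA for 3hr, then luciferase read after One-Glo.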

The target is the same in assay [9]. Put plainly: Human pregnane X receptor (PXR) activation by small molecules, qHTS assay (AID 1346985). Also: nearly all actives have a fitted effect of over 40% in size. In short, it runs like this: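 DPX-2 cells (HepG2 co-transfected with a PXR response element and a CYP3A4-promoter luciferase construct) were seeded at 2,000 per well, rested 5 hr at 37C, then exposed to DMSO-dissolved compounds for 24 hr. Activation was read as luciferase luminescence.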

The target of assay [10] is Cytochrome P450 2D6 (Homo sapiens) (UniProt P10635). Nature of the assay: Cytochrome P450 Family 2 Subfamily D Member 6 (CYP2D6) small molecule antagonists: luciferase reporter qHTS assay (AID 1671196). Also: nearly all actives have a fitted effect of over 50% in size. Also: potency is read from the fitted curve at half-maximal effect. In short, it runs like this:
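Luminogenic proluciferin substrate, CYP2D6 enzyme; 10 min RT preincubation with compound, NADPH regeneration system added, 1 h RT. Stop/detection reagent, 20 min RT, luminescence read (RLU). Signal proportional to CYP activity.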
(In general: A reporter such as luciferase makes a cellular process visible.)

The target of assay [11] is Cytochrome P450 2C9 (Homo sapiens) (UniProt P11712). Nature of the assay: Cytochrome P450 Family 2 Subfamily C Member 9 (CYP2C9) small molecule antagonists: luciferase reporter qHTS assay (AID 1671198). Also: nearly all actives have a fitted effect of over 50% in size. Also: potency is read from the fitted curve at half-maximal effect. In short, it runs like this:
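CYP2C9 activity was measured with a P450-Glo proluciferin substrate. Enzyme–substrate mix was held with compound for 10 min at room temperature, then NADPH regeneration solution was added for 1 h at 37C. Luciferin product was read as luminescence.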

The target in assay [12] is Cytochrome P450 1A2 (Homo sapiens) (UniProt P05177). Nature of the assay: Cytochrome P450 Family 1 Subfamily A Member 2 (CYP1A2) small molecule antagonists: luciferase reporter qHTS assay (AID 1671199). Also: nearly all actives have a fitted effect of over 50% in size. Also: potency is read from the fitted curve at half-maximal effect. In short, it runs like this: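 Luminescence readout (relative luminescence units) after luciferin detection reagent, 20 min RT. Preceded by 1 h room-temperature CYP1A2 reaction with NADPH regeneration solution following 10 min compound preincubation with enzyme and proluciferin substrate. Furafylline positive control.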
Chain of Cytochrome P450 1A2 (Homo sapiens) (P05177 whole entry, looked up): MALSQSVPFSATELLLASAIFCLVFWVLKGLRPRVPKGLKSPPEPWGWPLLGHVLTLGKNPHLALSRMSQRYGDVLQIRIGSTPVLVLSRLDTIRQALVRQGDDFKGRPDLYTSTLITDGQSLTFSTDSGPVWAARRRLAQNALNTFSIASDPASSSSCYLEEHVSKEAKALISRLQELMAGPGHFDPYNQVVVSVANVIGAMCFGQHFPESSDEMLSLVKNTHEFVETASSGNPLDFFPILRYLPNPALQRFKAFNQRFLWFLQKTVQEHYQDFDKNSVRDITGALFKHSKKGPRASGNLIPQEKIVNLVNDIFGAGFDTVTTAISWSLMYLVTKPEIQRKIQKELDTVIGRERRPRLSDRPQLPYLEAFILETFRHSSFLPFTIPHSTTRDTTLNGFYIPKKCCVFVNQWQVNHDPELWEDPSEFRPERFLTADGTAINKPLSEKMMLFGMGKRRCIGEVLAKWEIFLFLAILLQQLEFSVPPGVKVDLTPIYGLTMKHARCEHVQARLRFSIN

The target of assay [13] is Voltage-gated inwardly rectifying potassium channel KCNH2 (Homo sapiens) (UniProt Q12809). Nature of the assay: Human Ether-a-go-go-Related Gene (hERG) channel small molecule antagonists: fluorescence cell-based qHTS assay (AID 1671200). The method, boiled down: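 Read-out: thallium influx as a surrogate for potassium, tracked as fluorescence (480 nm ex/540 nm em) every second for 2 min after Stimulus Buffer addition in dye-loaded hERG-U2OS cells.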
Chain of Voltage-gated inwardly rectifying potassium channel KCNH2 (Homo sapiens) (Q12809 whole entry, looked up): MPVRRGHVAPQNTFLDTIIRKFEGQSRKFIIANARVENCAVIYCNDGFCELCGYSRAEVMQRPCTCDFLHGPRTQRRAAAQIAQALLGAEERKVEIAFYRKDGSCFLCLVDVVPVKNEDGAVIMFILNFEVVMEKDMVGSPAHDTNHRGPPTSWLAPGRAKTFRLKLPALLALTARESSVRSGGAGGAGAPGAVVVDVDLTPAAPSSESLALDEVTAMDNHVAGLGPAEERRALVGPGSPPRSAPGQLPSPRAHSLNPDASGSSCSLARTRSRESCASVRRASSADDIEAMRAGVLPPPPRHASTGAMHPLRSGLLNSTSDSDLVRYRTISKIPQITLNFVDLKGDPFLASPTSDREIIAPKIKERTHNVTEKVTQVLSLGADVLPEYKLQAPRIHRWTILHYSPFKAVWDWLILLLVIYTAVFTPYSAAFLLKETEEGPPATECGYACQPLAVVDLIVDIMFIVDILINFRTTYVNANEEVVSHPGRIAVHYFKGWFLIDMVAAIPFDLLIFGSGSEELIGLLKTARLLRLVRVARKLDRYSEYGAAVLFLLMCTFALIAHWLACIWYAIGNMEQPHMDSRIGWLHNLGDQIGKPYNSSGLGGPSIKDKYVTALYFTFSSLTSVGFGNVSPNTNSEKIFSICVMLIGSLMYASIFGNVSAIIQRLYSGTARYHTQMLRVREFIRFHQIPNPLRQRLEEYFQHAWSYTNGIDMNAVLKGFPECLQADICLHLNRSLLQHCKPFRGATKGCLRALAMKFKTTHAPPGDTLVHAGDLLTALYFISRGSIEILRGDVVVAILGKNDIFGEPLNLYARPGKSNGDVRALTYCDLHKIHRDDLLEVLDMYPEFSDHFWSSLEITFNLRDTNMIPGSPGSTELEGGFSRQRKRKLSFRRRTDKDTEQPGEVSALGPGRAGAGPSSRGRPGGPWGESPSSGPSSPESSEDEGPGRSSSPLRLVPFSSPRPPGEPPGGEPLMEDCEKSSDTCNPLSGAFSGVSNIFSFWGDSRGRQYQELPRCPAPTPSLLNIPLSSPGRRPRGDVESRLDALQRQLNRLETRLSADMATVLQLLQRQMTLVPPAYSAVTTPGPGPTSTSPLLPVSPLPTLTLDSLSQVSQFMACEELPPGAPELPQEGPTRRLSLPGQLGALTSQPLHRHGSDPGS

Assay [14] concerns the target Cytochrome P450 3A4 (Homo sapiens) (UniProt P08684). Put plainly: Cytochrome P450 Family 3 Subfamily A Member 4 (CYP3A4) small molecule antagonists: luciferase reporter qHTS assay (AID 1671201). In short, it runs like this: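 Luminescent readout (RLU) proportional to CYP3A4 activity, from luciferin generated off a proluciferin substrate. Enzyme–substrate mix plus compound 10 min at room temp, NADPH regeneration 1 h, detection reagent 20 min.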

In assay [15] the target is Thyrotropin-releasing hormone receptor (Homo sapiens) (UniProt P34981). Nature of the assay: qHTS assay to identify small molecule antagonists of the thyrotropin-releasing hormone receptor (TRHR) signaling pathway (AID 1346877; active = well fitted inhibition curve with a large enough effect in the repeat runs, not every such curve was filed as active; also: series mostly up to about 51 µM). In short, it runs like this:
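HEK293/TRHR cells, 18 h, 37 °C; Ca2+ dye 2 h; cpd 5 min RT; TRH 1 nM final; fluorescence read 3 min, 1 s intervals; 15 concs, triplicate.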

Assay [16] has the same target. Nature of the assay: qHTS assay to identify small molecule agonists of the thyrotropin-releasing hormone receptor (TRHR) signaling pathway (AID 1346891; calls by dose curve;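 also: HEK293 cells expressing TRHR with calcium dye readout; series mostly up to about 58 µM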). The method, boiled down: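 HEK293/TRHR cells, 1500 per well, 18 h 37 °C; Ca dye 2 h 37 °C; pin-tool compound addition (agonist mode); kinetic fluorescence 3 min, 1 s reads; 15 concentrations, triplicate.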
Assay [17] in a line: Caspase-3/7 induction in CHO-K1 cells by small molecules, qHTS cell viability counter screen (AID 1346979). Also: nearly all actives have a fitted effect of over 35% in size. The method, boiled down:
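CHO-K1 wt, 1,500 cells/well; 5hr pre-incubation 37C/5% CO2; compound pin transfer (DMSO); 16hr exposure; CellTiter-Fluor added, 1hr, fluorescence read.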

Assay [18] concerns the target Cytochrome P450 2C19 (Homo sapiens) (UniProt P33261). Put plainly: Cytochrome P450 Family 2 Subfamily C Member 19 (CYP2C19) small molecule antagonists: luciferase reporter qHTS assay (AID 1671197). Also: nearly all actives have a fitted effect of over 65% in size. Also: potency is read from the fitted curve at half-maximal effect. In short, it runs like this: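 CYP2C19 P450-Glo, 1536-well qHTS. Cpd + enzyme/proluciferin substrate 10 min RT; + NADPH regen, 37C 1 h; stop with luciferin detection reagent, 20 min RT, luminescence (RLU). Pos ctrl ketoconazole.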

Molecules are shown by their SMILES. A number with no mark means an inactive call. Records with an inconclusive call do not appear. Active and inactive are the calls of the source. Unless noted, calls follow the shape of the dose curve; as a rule, active = well fitted curve in the direction sought with a large enough effect in the repeat runs; inconclusive = weak or mixed curves; inactive = no such curve, though single readings can be large; an effect the other way counts as inactive or inconclusive.
% is scaled to controls: 0 for no effect and ±100 for the full control effect.

Chain of Nuclear receptor subfamily 1 group I member 2 (Homo sapiens) (O75469 whole entry, looked up): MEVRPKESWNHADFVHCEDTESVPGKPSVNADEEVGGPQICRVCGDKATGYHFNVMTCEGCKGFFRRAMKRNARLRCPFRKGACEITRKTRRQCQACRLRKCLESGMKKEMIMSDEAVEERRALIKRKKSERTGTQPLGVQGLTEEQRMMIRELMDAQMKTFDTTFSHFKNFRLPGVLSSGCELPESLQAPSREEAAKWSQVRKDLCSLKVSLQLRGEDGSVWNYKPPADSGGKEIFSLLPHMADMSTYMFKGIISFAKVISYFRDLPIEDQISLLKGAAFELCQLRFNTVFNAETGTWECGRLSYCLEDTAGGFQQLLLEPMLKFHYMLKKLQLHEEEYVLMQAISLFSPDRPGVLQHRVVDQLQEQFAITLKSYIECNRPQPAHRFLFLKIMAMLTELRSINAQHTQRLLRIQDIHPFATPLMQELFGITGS
Chain of Cytochrome P450 3A4 (Homo sapiens) (P08684 whole entry, looked up): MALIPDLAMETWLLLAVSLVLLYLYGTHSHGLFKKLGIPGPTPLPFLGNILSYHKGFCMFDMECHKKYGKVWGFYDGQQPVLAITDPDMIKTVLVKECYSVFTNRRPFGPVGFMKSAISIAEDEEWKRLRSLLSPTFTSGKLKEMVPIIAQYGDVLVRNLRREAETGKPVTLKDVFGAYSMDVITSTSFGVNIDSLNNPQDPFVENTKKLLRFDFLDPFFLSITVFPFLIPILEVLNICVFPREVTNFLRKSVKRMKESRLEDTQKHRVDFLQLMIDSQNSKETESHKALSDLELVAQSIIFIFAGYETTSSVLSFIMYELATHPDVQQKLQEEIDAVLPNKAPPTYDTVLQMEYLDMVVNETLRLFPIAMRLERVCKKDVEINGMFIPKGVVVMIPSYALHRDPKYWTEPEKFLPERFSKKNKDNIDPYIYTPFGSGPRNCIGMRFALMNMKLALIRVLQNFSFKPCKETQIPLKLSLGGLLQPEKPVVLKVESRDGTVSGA
Chain of Cytochrome P450 2C9 (Homo sapiens) (P11712 whole entry, looked up): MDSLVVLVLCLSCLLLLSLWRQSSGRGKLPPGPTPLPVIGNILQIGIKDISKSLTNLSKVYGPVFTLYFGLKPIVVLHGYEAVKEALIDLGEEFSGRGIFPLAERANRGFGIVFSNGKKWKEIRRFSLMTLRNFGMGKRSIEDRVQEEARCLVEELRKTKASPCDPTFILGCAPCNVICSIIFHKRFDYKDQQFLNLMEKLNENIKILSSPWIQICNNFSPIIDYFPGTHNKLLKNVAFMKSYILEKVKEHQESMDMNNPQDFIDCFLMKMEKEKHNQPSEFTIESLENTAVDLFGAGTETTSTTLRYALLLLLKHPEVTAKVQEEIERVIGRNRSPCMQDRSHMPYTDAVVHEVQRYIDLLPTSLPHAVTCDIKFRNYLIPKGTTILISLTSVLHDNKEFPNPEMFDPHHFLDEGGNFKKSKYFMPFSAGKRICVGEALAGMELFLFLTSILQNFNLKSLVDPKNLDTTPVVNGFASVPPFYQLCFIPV
Chain of Thyrotropin-releasing hormone receptor (Homo sapiens) (P34981 whole entry, looked up): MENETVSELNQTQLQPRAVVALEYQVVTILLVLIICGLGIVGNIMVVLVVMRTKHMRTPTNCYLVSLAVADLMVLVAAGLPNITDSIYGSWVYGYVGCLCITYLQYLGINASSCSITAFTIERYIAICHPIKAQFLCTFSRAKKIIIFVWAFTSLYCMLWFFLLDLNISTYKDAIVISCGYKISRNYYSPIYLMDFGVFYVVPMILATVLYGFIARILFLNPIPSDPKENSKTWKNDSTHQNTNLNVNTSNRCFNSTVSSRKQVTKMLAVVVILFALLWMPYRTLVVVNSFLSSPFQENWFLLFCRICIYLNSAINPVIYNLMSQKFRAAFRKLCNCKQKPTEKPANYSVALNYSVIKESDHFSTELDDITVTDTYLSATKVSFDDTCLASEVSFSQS
Chain of Cytochrome P450 2D6 (Homo sapiens) (P10635 whole entry, looked up): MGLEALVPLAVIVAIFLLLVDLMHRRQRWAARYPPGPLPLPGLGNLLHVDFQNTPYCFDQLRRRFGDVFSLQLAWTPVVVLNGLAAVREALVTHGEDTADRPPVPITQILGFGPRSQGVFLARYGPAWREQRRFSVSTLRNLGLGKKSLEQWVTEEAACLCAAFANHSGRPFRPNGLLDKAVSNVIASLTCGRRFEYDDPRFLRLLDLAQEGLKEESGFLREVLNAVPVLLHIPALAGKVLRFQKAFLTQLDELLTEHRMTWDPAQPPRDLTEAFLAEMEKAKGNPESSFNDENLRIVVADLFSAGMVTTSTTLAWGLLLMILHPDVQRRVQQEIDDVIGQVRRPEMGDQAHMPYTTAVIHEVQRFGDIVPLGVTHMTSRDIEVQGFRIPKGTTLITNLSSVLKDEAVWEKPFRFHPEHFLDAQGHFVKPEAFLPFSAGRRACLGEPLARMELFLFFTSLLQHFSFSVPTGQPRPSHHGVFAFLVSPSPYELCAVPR
Chain of Cytochrome P450 2C19 (Homo sapiens) (P33261 whole entry, looked up): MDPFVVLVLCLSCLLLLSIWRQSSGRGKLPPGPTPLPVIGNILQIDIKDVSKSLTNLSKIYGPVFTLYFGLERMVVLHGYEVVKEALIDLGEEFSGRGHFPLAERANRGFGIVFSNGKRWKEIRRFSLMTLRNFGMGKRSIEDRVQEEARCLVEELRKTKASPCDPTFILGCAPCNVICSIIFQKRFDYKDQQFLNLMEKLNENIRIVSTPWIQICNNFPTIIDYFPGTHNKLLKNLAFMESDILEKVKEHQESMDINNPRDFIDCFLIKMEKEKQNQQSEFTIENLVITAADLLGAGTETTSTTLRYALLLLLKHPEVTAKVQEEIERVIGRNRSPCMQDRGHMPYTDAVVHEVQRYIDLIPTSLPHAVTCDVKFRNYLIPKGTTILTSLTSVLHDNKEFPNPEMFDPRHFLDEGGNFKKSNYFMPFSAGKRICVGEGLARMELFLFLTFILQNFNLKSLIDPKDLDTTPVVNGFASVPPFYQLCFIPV

`CCCCC(CC)CCC(CC(C)C)OS(=O)(=O)O` (centres undefined): the molecule was classed as inactive in [1], in [2], in [3], in assay [4], in assay [5] and in assay [8]. Besides, the molecule was classed as inactive in assay [9]. Further, the Potency result in assay [6], in assay [10], in assay [12], in assay [13] and in assay [14] was “inactive” each time. For the same molecule, the max activation in assay [7] is -2.27%. The Potency in assay [11] was 31.7 µM (active).

`CCOC(=O)COc1ccc2c(C)c(CCN(CC)CC)c(=O)oc2c1Cl`: the outcome in [15], in [2], in assay [3], in assay [4], in [5] and in [8] was inactive. Further, the molecule was classed as inactive in assay [9]. For the same molecule, the Potency result in assay [16], in [17], in assay [6], in [11] and in [12] was “inactive” throughout. The max activation in assay [7] is 4.23%.

Consider `CCO/C=C1\N=C(c2ccccc2)OC1=O`, for which the molecule was classed as inactive in assay [1], in assay [2], in assay [3], in [4] and in [5]. The Potency entry in [17], in [6], in assay [13] and in assay [14] was “inactive” each time. Also, the Potency in assay [12] is 35.5 µM (active).

Take `C=CCOC(=O)CCCCCCCC`: the call in [1], in assay [2], in assay [3], in assay [4] and in assay [5] was inactive. Further, the Potency entry in assay [17], in assay [18], in [11], in assay [13] and in [14] was “inactive” in each case. The Potency in assay [10] is 63.8 µM (active).

In the case of `CCOCCOCCOC(C)=O`, the molecule was classed as inactive in [1], in assay [2], in assay [4] and in [5]. Moreover, the Potency entry in assay [17], in [6], in assay [10], in [18], in assay [11] and in assay [12] was “inactive” in each case. Also, the Potency entry in assay [13] and in assay [14] was “inactive” in each case.

As for `CCCCCCCCCCCCCC(=O)OCC`, the molecule was called inactive in [15], in assay [2], in [3] and in [4]. The Potency entry in assay [16], in assay [17], in [6], in assay [10], in assay [18] and in assay [11] was “inactive” throughout. Moreover, the Potency entry in assay [13] and in assay [14] was “inactive” in each case.

For the molecule `Cc1nnc(C(=O)NC(C)(C)c2nc(C(=O)NCc3ccc(F)cc3)c(O)c(=O)n2C)o1`, the outcome in assay [15], in [2], in assay [3], in assay [4] and in assay [5] was inactive. The Potency result in [16], in assay [17], in [6], in assay [10], in [18] and in assay [11] was “inactive” in each case. In addition, the Potency entry in assay [12] and in [14] was “inactive” each time.

In the case of `O=P(O)(O)C(O)(Cc1cccnc1)P(=O)(O)O`, the outcome in assay [2], in assay [3], in assay [4], in [5], in assay [8] and in [9] was inactive. Besides, the Potency entry in [17], in assay [6], in [10], in assay [11], in assay [12] and in [13] was “inactive” each time. In addition, the max activation in assay [7] is -2.56%.

For `CCCCCC(CC)OC(=O)CCCOc1ccc(Cl)cc1Cl` (centres undefined), the call in assay [15], in assay [2], in assay [3] and in [4] was inactive. For the same molecule, the Potency entry in [16], in [17], in assay [6], in assay [10] and in assay [13] was “inactive” each time. Also, the Potency in assay [18] was 35.5 µM (active); in assay [11], 28.2 µM (active).
